We go through 39 compounds from PubChem BioAssay (Tox21).

Where “and” joins values, the source holds several entries; their conditions need not be identical. Equal entries are not always repeated. Inconclusive results are not listed. Where a call stands in place of a potency, no number is given. A number with no mark means an inactive call. Calls of active or inactive are those of the source. Unless noted, the call rests on the fitted dose curve.
Potency means the concentration at half of the fitted maximal effect.

The nature of the first assay: qHTS assay to identify small molecule antagonists of the vitamin D receptor (VDR) signaling pathway - cell viability counter screen (AID 743225; active means well fitted cell-killing curve with a large enough effect in the repeat runs; further: nearly all actives have a fitted effect of over 50% in size). Conditions: VDR-bla HEK293T viability, CellTiter-Glo luminescence, 16 h; series mostly up to 61 µM; viability change, negative = cytotoxic: at the top concentration. In a few lines: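 Compounds were pinned onto VDR-bla HEK 293T cells together with 1-alpha,25-dihydroxyvitamin D3 at 3 nM final. After 16 h at 37C and 5% CO2 plus the reporter readout, cell viability was measured by CellTiter-Glo luminescence (30 min, room temperature).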
Turning to `COc1ccc(C(=O)c2ccccc2O)c(O)c1`, the “viability change, negative = cytotoxic” value was -0.576%.

With `CCCCCC=O`, the Potency entry was “inactive”.

Take `CC(=O)O[C@]1(C(C)=O)CC[C@H]2[C@@H]3C=C(Cl)C4=CC(=O)CC[C@]4(C)[C@H]3CC[C@@]21C`: the Potency entry is “inactive”.

In the case of `OC[C@@H](O)[C@@H](O[C@@H]1O[C@H](CO)[C@H](O)[C@H](O)[C@H]1O)[C@H](O)[C@@H](O)CO`, the Potency result was “inactive”.

On to `Nc1cc([N+](=O)[O-])ccc1C(=O)O`, for which the Potency entry is “inactive”.

Consider `Nc1ccc2c(O)cc(S(=O)(=O)O)cc2c1`, for which the Potency result was “inactive”.

For `C=CCOC(=O)C(=C)C`, the “viability change, negative = cytotoxic” value was 0.641%.

Regarding `Cc1ccc(N)c([N+](=O)[O-])c1`, the Potency result was “inactive”.

`O=C(O)c1ccc(O)cc1`: the Potency entry is “inactive”.

`O=C1OC2(c3ccccc31)c1cc(I)c(O)c(I)c1Oc1c2cc(I)c(O)c1I`: the Potency result is “inactive”.

For the compound `IC(I)I`, the Potency result was “inactive”.

For `CCCCCCC(C)O` (stereo unspecified), the “viability change, negative = cytotoxic” value is -9.53%.

Regarding `CCCCCCCCCCC(CO)CCCCCCCC` (stereo unspecified), the Potency entry was “inactive”.

As to `C=CC(=O)OCCCC`, the Potency result was “inactive”.

Consider `FC(F)(F)C(Cl)Br` (stereo unspecified), for which the Potency result was “inactive”.

In the case of `CC1(C)NC(=O)N(c2ccc([N+](=O)[O-])c(C(F)(F)F)c2)C1=O`, the Potency entry is “inactive”.

In the case of `CCCCCCCC/C=C\CCCCCCCC(=O)O`, the Potency result was “inactive”.

As to `CC(=O)[C@@]1(O)CC[C@H]2[C@@H]3C[C@H](C)C4=CC(=O)C=C[C@]4(C)[C@@]3(F)[C@@H](O)C[C@@]21C`, the Potency entry was “inactive”.

On to `Cc1cccc(Nc2ccccc2C(=O)O)c1C`, for which the Potency result is “inactive”.

In the case of `CC(C)[C@@H]1CC[C@@H](C)CC1=O`, the Potency entry was “inactive”.

Consider `O=C(O)COCCN1CCN(C(c2ccccc2)c2ccc(Cl)cc2)CC1` (stereo unspecified), for which the Potency result is “inactive”.

`Cc1ccc(S(=O)(=O)NCl)cc1`: the Potency entry was “inactive”.

`C1CN(SSN2CCOCC2)CCO1`: the Potency entry is “inactive”.

`c1ccc2cc3ccccc3cc2c1`: the Potency entry was “inactive”.

With `O=S1(=O)CCCO1`, the Potency result is “inactive”.

Consider `Nc1ccc(O)c(N)c1`, for which the Potency result was “inactive”.

In the case of `CN(Cc1cnc2nc(N)nc(N)c2n1)c1ccc(C(=O)N[C@@H](CCC(=O)O)C(=O)O)cc1`, the Potency is 213 nM (active).

For the compound `C=CN1CCCC1=O`, the Potency entry was “inactive”.

Consider `Cc1ccc(C(C)(C)C)cc1`, for which the Potency result was “inactive”.

Take `CC(C)(C)c1cccc(C(C)(C)C)c1O`: the Potency entry is “inactive”.

As for `OCCNCCO`, the Potency entry was “inactive”.

With `Cc1ccc(C(C)(C)C)c(O)c1`, the “viability change, negative = cytotoxic” value was -1.72%.

On to `C=C[Si](OCCOC)(OCCOC)OCCOC`, for which the Potency entry was “inactive”.

On to `C[C@]12CC[C@@H]3c4ccc(O)cc4CC[C@H]3[C@@H]1CC[C@H]2O`, for which the “viability change, negative = cytotoxic” value was -0.0422% [at 78.8 µM].

For the compound `C[C@]12CC[C@@H]3c4ccc(O)cc4CC[C@H]3[C@@H]1CC[C@@H]2O`, the Potency result was “inactive”.

Consider `Cc1ccc(C)c(O)c1`, for which the Potency entry is “inactive”.

Turning to `NCCN`, the “viability change, negative = cytotoxic” value is 4.4% [at 78.8 µM].

A further assay is described as follows: qHTS assay to identify small molecule agonists of the NFkB signaling pathway - cell viability counter screen (AID 1159515). Further: nearly all actives have a fitted effect of over 55% in size. The following applies: NFkB-bla ME-180 viability, CellTiter-Glo luminescence, 5 h; series mostly up to 61 µM; activity, negative = cytotoxic: at the top concentration. In a few lines:
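Read by CellTiter-Glo luminescence (30 min, room temperature) in the wells also used for the beta-lactamase FRET read. ME-180 NFkB-bla cells at 2,000 per well were plated overnight, then exposed to compound for 5 hr at 37 C.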
With `COc1ccc(C(=O)c2ccccc2O)c(O)c1`, the Potency entry is “inactive”.

`CCCCCC=O`: the Potency entry is “inactive”.

Take `C=C[C@@]1(C)CC(=O)[C@]2(O)[C@@]3(C)[C@@H](O)CCC(C)(C)[C@@H]3[C@H](O)[C@H](OC(C)=O)[C@@]2(C)O1`: the Potency was 24.5 µM (active) and 21.3 µM (active).

As to `CC(=O)O[C@]1(C(C)=O)CC[C@H]2[C@@H]3C=C(Cl)C4=CC(=O)CC[C@]4(C)[C@H]3CC[C@@]21C`, the Potency entry is “inactive”.

As to `OC[C@@H](O)[C@@H](O[C@@H]1O[C@H](CO)[C@H](O)[C@H](O)[C@H]1O)[C@H](O)[C@@H](O)CO`, the Potency result was “inactive”.

Take `Nc1cc([N+](=O)[O-])ccc1C(=O)O`: the Potency entry was “inactive”.

On to `Nc1ccc2c(O)cc(S(=O)(=O)O)cc2c1`, for which the Potency result is “inactive”.

Turning to `C=CCOC(=O)C(=C)C`, the Potency result was “inactive”.

Take `Cc1ccc(N)c([N+](=O)[O-])c1`: the Potency entry is “inactive”.

For the compound `O=C(O)c1ccc(O)cc1`, the Potency entry is “inactive”.

For `O=C1OC2(c3ccccc31)c1cc(I)c(O)c(I)c1Oc1c2cc(I)c(O)c1I`, the Potency result is “inactive”.

As for `IC(I)I`, the Potency entry was “inactive”.

Turning to `CCCCCCC(C)O` (stereo unspecified), the Potency result was “inactive”.

Turning to `CCCCCCCCCCC(CO)CCCCCCCC` (stereo unspecified), the Potency entry was “inactive”.

`C=CC(=O)OCCCC`: the Potency result is “inactive”.

In the case of `CCCCCC1C(=O)CCC1CC(=O)OC` (stereo unspecified), the Potency result is “inactive”.

Consider `FC(F)(F)C(Cl)Br` (stereo unspecified), for which the Potency entry was “inactive”.

As for `CC1(C)NC(=O)N(c2ccc([N+](=O)[O-])c(C(F)(F)F)c2)C1=O`, the Potency result was “inactive”.

For `CCCCCCCC/C=C\CCCCCCCC(=O)O`, the Potency result was “inactive”.

For `CC(=O)[C@@]1(O)CC[C@H]2[C@@H]3C[C@H](C)C4=CC(=O)C=C[C@]4(C)[C@@]3(F)[C@@H](O)C[C@@]21C`, the Potency result is “inactive”.

Turning to `Cc1cccc(Nc2ccccc2C(=O)O)c1C`, the Potency entry is “inactive”.

`CC(C)[C@@H]1CC[C@@H](C)CC1=O`: the Potency entry is “inactive”.

With `O=C(O)COCCN1CCN(C(c2ccccc2)c2ccc(Cl)cc2)CC1` (stereo unspecified), the Potency result is “inactive”.

With `Cc1ccc(S(=O)(=O)NCl)cc1`, the Potency result is “inactive”.

On to `C1CN(SSN2CCOCC2)CCO1`, for which the Potency entry is “inactive”.

On to `c1ccc2cc3ccccc3cc2c1`, for which the Potency result is “inactive”.

Turning to `O=S1(=O)CCCO1`, the Potency result is “inactive”.

Take `Nc1ccc(O)c(N)c1`: the Potency entry was “inactive”.

Take `CN(Cc1cnc2nc(N)nc(N)c2n1)c1ccc(C(=O)N[C@@H](CCC(=O)O)C(=O)O)cc1`: the Potency result is “inactive”.

In the case of `C=CN1CCCC1=O`, the Potency entry is “inactive”.

Regarding `Cc1ccc(C(C)(C)C)cc1`, the Potency entry is “inactive”.

For the compound `CC(C)(C)c1cccc(C(C)(C)C)c1O`, the Potency result is “inactive”.

For `OCCNCCO`, the Potency result is “inactive”.

With `Cc1ccc(C(C)(C)C)c(O)c1`, the Potency entry is “inactive”.

In the case of `C=C[Si](OCCOC)(OCCOC)OCCOC`, the Potency entry is “inactive”.

As to `C[C@]12CC[C@@H]3c4ccc(O)cc4CC[C@H]3[C@@H]1CC[C@H]2O`, the Potency entry was “inactive”.

For `C[C@]12CC[C@@H]3c4ccc(O)cc4CC[C@H]3[C@@H]1CC[C@@H]2O`, the Potency entry was “inactive”.

Consider `Cc1ccc(C)c(O)c1`, for which the Potency result is “inactive”.

Regarding `NCCN`, the Potency result is “inactive”.
